Assay results from PubChem BioAssay (NCI).
The panel holds about 83,000 compounds, 20% with a hit somewhere; the sample as a whole holds those more often.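 Method: cells in 96-well plates; compound added at one concentration; 48 h incubation; percent growth measured; values under 10 scored active.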 Calls of active or inactive are those of the source.

Assays:
Experiment in all cases: NCI-60 one-dose screen, 48 h (100 = growth as untreated, 0 = no growth, -100 = all killed)
Conditions in all cases: 10 µM unless noted
[1] = test system: SR leukemia
[2] = test system: RPMI-8226 leukemia
[3] = test system: OVCAR-8 ovarian
[4] = test system: OVCAR-5 ovarian
[5] = test system: OVCAR-4 ovarian
[6] = test system: SK-OV-3 ovarian
[7] = test system: IGROV1 ovarian
[8] = test system: OVCAR-3 ovarian
[9] = test system: HS 578T breast
[10] = test system: NCI/ADR-RES ovarian
[11] = test system: T-47D breast
[12] = test system: BT-549 breast
[13] = test system: MDA-MB-435 melanoma
[14] = test system: SW-620 colon
[15] = test system: MCF7 breast
[16] = test system: HCT-116 colon
[17] = test system: HCC-2998 colon
[18] = test system: KM12 colon

Measured: growth

Nc1ccc(-c2ccncc2)cc1NC(=O)N1CCCC1
inactive: [1] 91.8% | [2] 82.2% | [3] 85.3% | [4] 109% | [5] 101% | [6] 92.2% | [7] 99.4% | [8] 99.3% | [9] 93.7% | [10] 81.8% | [11] 81.9% | [12] 104% | [13] 96.3% | [14] 98.2% | [15] 87% | [16] 86.8% | [17] 94.4% | [18] 94.6%

Clc1ccc2nn3c4ccccc4c(OCCN4CCOCC4)nc3c2c1
inactive: [1] 88.1% | [2] 91.8% | [3] 85% | [4] 93.2% | [5] 90% | [6] 94.1% | [7] 71% | [8] 97.5% | [9] 97.5% | [10] 80.4% | [11] 87.7% | [12] 97.8% | [13] 103% | [14] 88.1% | [15] 83.4% | [16] 88.7% | [17] 107% | [18] 100%

COC(=O)/C(CCC=C(C)C)=C1\[C@@H](OC(C)=O)C[C@@]2(C)[C@H]1C/C(=N/O)[C@H]1[C@@]3(C)CC/C(=N\O)[C@@H](C)[C@@H]3CC[C@@]12C
inactive: [1] 66.2% | [2] 46.3% | [3] 90.4% | [4] 135% | [5] 97.3% | [6] 107% | [7] 100% | [8] 93.8% | [9] 94.3% | [10] 102% | [11] 82.9% | [12] 95.5% | [13] 98.6% | [14] 106% | [15] 55.1% | [16] 101% | [17] 110% | [18] 103%

COC(=O)Cn1c2c(c3c(OC)cccc31)C(=O)c1ccccc1-2
inactive: [1] 84.8% | [2] 85.3% | [3] 107% | [4] 81.1% | [5] 101% | [6] 96.9% | [7] 110% | [8] 116% | [9] 97.2% | [10] 95.5% | [11] 89.7% | [12] 103% | [13] 112% | [14] 96.9% | [15] 85.9% | [16] 89.1% | [17] 89.8% | [18] 107%

COc1ccc(Nc2ncc(C#N)c(NCCCNC(=O)C3CCC3)n2)cc1
inactive: [1] 46.3% | [2] 85.8% | [3] 64% | [4] 79.6% | [5] 77.7% | [6] 77.6% | [7] 54.4% | [8] 70.2% | [9] 47.7% | [10] 83.1% | [11] 109% | [12] 70.6% | [13] 68.5% | [14] 41.5% | [15] 63.7% | [16] 50.1% | [18] 64.2%

N=C(N)c1ccc(OCCSCCOc2ccc(C(=N)N)cc2)cc1
inactive: [1] 73.1% | [2] 73.9% | [3] 64% | [4] 77.6% | [5] 64.7% | [6] 82% | [7] 93.3% | [8] 86.4% | [9] 85.4% | [10] 97.7% | [11] 50.5% | [12] 11.1% | [13] 79.9% | [14] 87.6% | [15] 58.1% | [16] 68.4% | [17] 79.7% | [18] 62.2%

COc1ccc(C2C3=C(COC3=O)N(CCO)c3cc4c(cc32)OCO4)cc1OC (configuration not stated)
inactive: [1] 24.3% | [2] 88.8% | [3] 102% | [4] 94.7% | [5] 88.1% | [6] 84.1% | [7] 60.9% | [8] 43% | [9] 92.4% | [10] 94.7% | [11] 87.5% | [12] 80.5% | [14] 61.6% | [15] 64.3% | [16] 68.6% | [17] 74.5% | [18] 62.4%
active: [13] 5.99%

Cn1cc(-c2nonc2-c2c[nH]c3ccccc23)c2cc(Br)ccc21
active: [13] 2.49%
inactive: [1] 15.3% | [2] 40.6% | [3] 45% | [4] 49% | [5] 49.6% | [6] 49.8% | [7] 43% | [8] 33.5% | [9] 59.1% | [10] 29.3% | [11] 14.5% | [12] 47.1% | [14] 23.9% | [15] 19.6% | [16] 25.6% | [17] 43.4% | [18] 17.7%

N#Cc1nn(-c2cc(=O)[nH]c3ccc(Br)cc23)c(N)c1C#N
active: [1] -14.2% | [2] -29.7%
inactive: [3] 96% | [4] 103% | [5] 81.6% | [6] 69.1% | [7] 90.5% | [8] 103% | [9] 88.6% | [10] 102% | [11] 56.1% | [12] 85.1% | [13] 95.5% | [14] 83.5% | [15] 104% | [16] 85.7% | [18] 109%

C/C(Cc1ccc(Cl)cc1)=C(\c1ccc(OCCN2CCCCCC2)cc1)c1ccc(OC(=O)c2ccccc2)cc1
active: [1] -14.3% | [2] -24.6% | [15] 9.46% | [16] -64.8%
inactive: [3] 34.5% | [4] 68.7% | [5] 36.6% | [6] 86.9% | [7] 24.4% | [8] 59.1% | [9] 56% | [10] 47% | [11] 46.3% | [12] 56.2% | [13] 47.6% | [14] 37.3% | [18] 32%

C=C1C(=O)O[C@H]2[C@H]1CC/C(COC(=O)C(=O)c1c[nH]c3ccc(Cl)cc13)=C\CC[C@@]1(C)O[C@@H]21
active: [1] 1.13% | [2] -39.1% | [3] -30.3% | [4] -36.6% | [5] -89.3% | [7] -81% | [8] -95% | [9] -14.2% | [10] -20% | [11] -44.9% | [12] -87.2% | [13] -96.4% | [14] -75.5% | [15] -32.5% | [16] -99.6% | [17] -75.9% | [18] -72.8%
inactive: [6] 26.2%

COc1ccc(CN2C(=O)OC(C)(COC(C)=O)C2=O)cc1 (configuration not stated)
inactive: [1] 94% | [2] 103% | [3] 104% | [4] 97.2% | [5] 104% | [6] 97.3% | [8] 112% | [9] 108% | [11] 91.9% | [12] 107% | [13] 107% | [14] 107% | [15] 96.3% | [16] 93.5% | [17] 100% | [18] 112%

CC(=O)N1N=C(c2ccc(Nc3nc(Nc4ccc(F)cc4)nc(Nc4ccc(F)cc4)n3)cc2)CC1c1ccc(N(C)C)cc1 (configuration not stated)
active: [1] -4.86% | [2] 4.52% | [13] 6.22%
inactive: [3] 27.6% | [4] 78.4% | [5] 62.2% | [6] 90.6% | [8] 69.5% | [9] 62.9% | [11] 25% | [12] 63.9% | [14] 63.7% | [15] 42.2% | [16] 43.3% | [17] 67.5% | [18] 39.8%

C/C=C1/CN(CCCCC)CC[C@H]1C(=O)c1cc2ccccc2[nH]1
inactive: [1] 98.4% | [2] 94.9% | [3] 91.7% | [4] 96.3% | [5] 86.6% | [6] 83.3% | [7] 98.5% | [8] 94% | [9] 97.3% | [11] 82.6% | [12] 97.4% | [14] 87% | [15] 89.3% | [16] 66.5% | [17] 101% | [18] 109%

Cc1sc2nc(NCCN)[nH]c(=O)c2c1C
inactive: [1] 89.6% | [2] 110% | [3] 101% | [4] 89.5% | [5] 85.1% | [6] 111% | [7] 100% | [8] 96.7% | [9] 88.7% | [11] 95% | [12] 94.3% | [13] 84.9% | [15] 89.6% | [16] 97.8% | [17] 101% | [18] 84.3%

C#CCOc1ccc2nc(CCl)c(Cl)c(Nc3cccc(C(F)(F)F)c3)c2c1
inactive: [1] 17.7% | [2] 62.7% | [3] 82.7% | [4] 104% | [5] 101% | [6] 114% | [8] 78.2% | [9] 88.8% | [10] 97.1% | [11] 65.9% | [12] 60.6% | [13] 84.1% | [14] 66.4% | [15] 40.7% | [16] 64% | [17] 98.3% | [18] 93.6%

CCn1cc(C(=O)N/N=C/c2cccc(F)c2)c(=O)c2cc(F)c(N3CCNC(C)C3)c(F)c21 (configuration not stated)
active: [1] -29.2% | [2] -42.2% | [3] -5.39% | [8] -83.3% | [13] -74.7% | [15] -83.5% | [17] -80.6% | [18] -26.8%
inactive: [4] 90.2% | [5] 23.8% | [6] 108% | [7] 69.4% | [9] 81.3% | [11] 72.3% | [12] 82.9% | [16] 71.2%
